Screening data (PubChem)
12-LOX inh – Primary qHTS assay for inhibitors of human arachidonate 12S-lipoxygenase (ALOX12): Round 2 | purified 12hLO, xylenol orange hydroperoxide absorbance | Potency, µM (doses to about 108 µM), most hits filed as inhibitors | 1.1% of 580,000 active
Target sequence (P18054 whole entry, looked up): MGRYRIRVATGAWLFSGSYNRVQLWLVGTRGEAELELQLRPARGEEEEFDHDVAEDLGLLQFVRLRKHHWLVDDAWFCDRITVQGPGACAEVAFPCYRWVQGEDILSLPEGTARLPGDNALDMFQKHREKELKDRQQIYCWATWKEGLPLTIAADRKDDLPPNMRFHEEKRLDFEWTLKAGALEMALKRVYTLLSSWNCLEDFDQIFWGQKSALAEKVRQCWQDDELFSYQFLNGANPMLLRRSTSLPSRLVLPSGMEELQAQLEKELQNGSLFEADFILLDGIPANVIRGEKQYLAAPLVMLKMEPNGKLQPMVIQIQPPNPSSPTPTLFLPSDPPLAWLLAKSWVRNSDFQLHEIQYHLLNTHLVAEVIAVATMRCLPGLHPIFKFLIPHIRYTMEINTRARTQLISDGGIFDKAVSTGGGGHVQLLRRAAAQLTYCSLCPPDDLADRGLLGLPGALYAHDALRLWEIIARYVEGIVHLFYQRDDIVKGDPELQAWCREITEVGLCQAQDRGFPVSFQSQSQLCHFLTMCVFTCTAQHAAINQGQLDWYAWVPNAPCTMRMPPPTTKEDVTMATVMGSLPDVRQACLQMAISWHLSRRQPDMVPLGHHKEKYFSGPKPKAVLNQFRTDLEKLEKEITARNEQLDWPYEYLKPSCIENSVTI
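Purified human 12hLO (150 nM final) in 25 mM Hepes, 0.01% Triton X-100, pH 7.0 was preincubated 15 min at room temperature with compound. Then 40 uM arachidonic acid was added, 30 min. Hydroperoxide was read by Fe-XO absorbance ratio 573/405 nm.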
HT1080 IDH1KD tx – qHTS for induction of synthetic lethality in tumor cells producing 2HG: qHTS for the HT-1080-IDH1KD cell line | HT-1080 IDH1 knockdown viability, ATP luminescence, 48 h | Potency, µM (doses to about 46.1 µM), usual class: cytotoxic | 2% of 360,000 active | AID 686971, 2013
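Cytotoxicity counter-line: IDH1KD HT-1080, 48 h, CellTiter-Glo. Curves classed by r2, magnitude and activity.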
DT40 TDP1 no CPT – qHTS for Inhibitors of human tyrosyl-DNA phosphodiesterase 1 (TDP1): qHTS in cells in absence of CPT; Potency, µM (highest dose often 46.2 µM), usual class: inhibitors; DT40 Tdp1-/- hTDP1 cells, no CPT, ATP luminescence, 48 h; 15% of 420,000 active; further: nearly all actives have a fitted effect of over 55% in size
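Cells were dispensed at 400 per well, compounds added by pin tool, plates incubated ≥48 hr at 37 °C, then CellTiter-Glo added for 30 min at room temperature before luminescence reading. Line: DT40 Tdp1-/- complemented with hTDP1; camptothecin omitted.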
HT1080NT lethal – qHTS for induction of synthetic lethality in tumor cells producing 2HG: qHTS for the HT-1080-NT fibrosarcoma cell line; HT-1080-NT fibrosarcoma viability, CellTiter-Glo ATP luminescence, 48 h; Potency, µM (top dose mostly 46.1 µM), most hits filed as cytotoxic; 1.6% of 360,000 active; AID 686970, 2013;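 further: NT is the 2HG producing partner of a matched IDH1 knockdown line; nearly all actives have a fitted effect of over 55% in size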
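750 cells/well, RPMI + 5% FBS; 2 h settle, compound pin-transfer, 48 h at 37 degrees C. CellTiter-Glo 10 min RT, luminescence. Normalized to DMSO and media-only wells.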
IL1B secr inh – qHTS for Inhibitors of Inflammasome Signaling: IL-1-beta AlphaLISA Primary Screen | THP-1 LPS/ATP IL-1B secretion, AlphaLISA, 16 h; active compounds read low | activity change, % at 57.5 µM | 4.7% of 360,000 active | AID 743279, 2014; in the data active means activity change below about -50%; inconclusive means mostly about -30% to -49%
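Secreted IL-1B measured by AlphaLISA bead assay after 16 h compound exposure of THP-1 cells; compounds (final up to 57.5 uM) added 1 h before LPS (250 ng/mL) and ATP (1.25 mM) stimulation; lower signal means less secretion.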
DT40 TDP1 CPT – qHTS for Inhibitors of human tyrosyl-DNA phosphodiesterase 1 (TDP1): qHTS in cells in presence of CPT; chicken DT40 Tdp1-/-;hTDP1 cells + 20 nM CPT, ATP luminescence, 48 h; Potency, µM (titrated, usually from 46.2 µM), usual class: inhibitors; 12% of 420,000 active; further: nearly all actives have a fitted effect of over 55% in size
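Cell growth measured by CellTiter-Glo luminescence after a minimum 48 h, 37 C compound exposure with 20 nM CPT in Tdp1-knockout DT40 cells stably expressing hTDP1, seeded 400/well; qHTS titration format.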
Hits are given with their value; n = inactive; u = inconclusive; x = no result shown; ! = not confirmed by another sample; [ ] = another dose, or the depositor's remark. Only a selection was taken, and hits are over-represented in it overall. Unless noted, the call rests on the fitted dose curve; in most records, active means well fitted curve in the direction sought with a large enough effect; inconclusive means small, poorly fitted or top-dose-only effect, or another doubt; inactive means no such curve, though single readings can be large; an effect the other way counts as inactive or inconclusive.

SMILES	12-LOX inh	HT1080 IDH1KD tx	DT40 TDP1 no CPT	HT1080NT lethal	IL1B secr inh	DT40 TDP1 CPT
CCc1ccc(-c2c(C)sc(N)c2C#N)cc1	28.2µM	x	x	x	x	x
CCN(CC)S(=O)(=O)c1ccc(N2CCCCC2)c(NC(=O)CC(C)C)c1	n	x	x	x	x	x
Cc1n[nH]c(C)c1CCCCOc1ccccc1F	n	n	u	n	u	n
Cc1ccn2cc(-c3cccc(S(=O)(=O)N4CCCCC4)c3)nc2c1	n	n	n	n	n	n
CC(C)C[C@H]1CNC(=S)N1C[C@H]1CCCN1C[C@H](CC(C)C)N1C[C@H](Cc2ccc(O)cc2)N(CCc2ccccc2)C1=S	n	u	18.4µM	18.4µM	n	u
COc1ccc(Br)cc1C(=O)Nc1ccccc1-c1ccccc1	n	n	29µM	u	n	u
COc1ccc(OC)c(CN2CCN(C(=O)CCC(=O)c3cccs3)CC2)c1	n	n	n	n	n	u
CCCCN(CCCC)C(=O)c1cc2c(=O)n3ccccc3nc2s1	n	x	u	x	x	u
O=C(/C=C1\OCc2ccccc21)c1ccccc1	n	n	u	n	n	u
CCCN(CCC)CCNC(=O)CS(=O)(=O)Cc1nc(-c2ccccc2F)oc1C	n	x	x	x	x	x
Cc1nnc2ccc(-c3cccc(NS(=O)(=O)c4ccccc4[N+](=O)[O-])c3)nn12	n	u	14.6µM	u	n	23.1µM
COc1ccc(/C=N/OC(=O)c2ccc(C(F)(F)F)cc2)cc1OCc1ccccc1	n	x	x	x	x	x
CCOc1ccc(NC2=C(Cl)C(=O)N(C3CCCCC3)C2=O)cc1	n	n	n	n	n	n
CCCS(=O)(=O)c1c(S(=O)(=O)CCC)c2cc(C(C)(C)C)ccn2c1C(=O)c1ccc(C)cc1	n	x	14.6µM	x	x	23.1µM
COc1cccc(CSC(C(=O)O)c2ccccc2)c1 (stereo unspecified)	u	n	n	n	n	n
CCCCNc1ccc(C(=O)OCCN(C)C)cc1	n	n	u	n	n	13µM!
CCOc1ccc(CCn2c(-c3ccco3)nc3ccccc3c2=O)cc1OCC	n	3.55µM	0.82µM	u	-57.0	1.3µM
CCCc1nnc(NC(=O)Cc2coc3ccc(C(C)C)cc23)s1	n	x	u	x	x	u
CC1CCN(S(=O)(=O)c2ccc(C(=O)Nc3ncccc3O)cc2)CC1	n	n	15µM	n	n	u
CCOC(=O)c1cnc2ccc(Cl)cc2c1N1CCN(C)CC1	n	n[9.24 µM]	n	n	n	u
N#Cc1c(-c2ccc(Cl)cc2)n(O)c2ccccc12	x	15µM	3.3µM	10µM	-54	3.3µM
COC(=O)CNC(=O)c1nc(C(C)(C)C)c2cnccn12	n[12.5 µM]	x	x	x	x	x
COc1ccccc1NC(=O)c1ccc(-n2ccnc2)c([N+](=O)[O-])c1	n	n	n	n	n	n
Cc1sc2ncnc(N3CCC(C(=O)N(C)CC(=O)Nc4ccc(Cl)c(C(F)(F)F)c4)CC3)c2c1C	n	16µM	15µM	u	-55	u
CC(CCc1ccccc1)NC(=O)C1CC1C (stereo unspecified)	n	x	x	x	x	x
SMILES	12-LOX inh	HT1080 IDH1KD tx	DT40 TDP1 no CPT	HT1080NT lethal	IL1B secr inh	DT40 TDP1 CPT
COc1ccc(/C(C)=N/NC(=O)CNC(=O)COc2ccccc2)c(OC)c1	n	n	n	n	n	n
Cc1cccc(C)c1OCC(=O)N[C@@H](Cc1ccccc1)[C@@H](O)C[C@H](Cc1ccccc1)NC(=O)[C@H](C(C)C)N1CCCNC1=O	n	x	19µM	x	x	7.9µM
COc1ccc2[nH]cc(CCNc3ccnc(-c4cccc(NS(C)(=O)=O)c4)n3)c2c1	40µM	x	10µM	x	x	u
COC(=O)C1=C(C)N(Cc2ccccc2)C(=NCc2ccc(OC)cc2)N[C@H]1c1cccc(F)c1	u	n	16µM	n	u	15µM
O=C(CCCc1ccccc1)c1ccc2c(c1)OCCO2	n	n	n	n	n	n
O=C(CCC1N=C2c3ccccc3N=C(SCc3ccc(Cl)cc3)N2C1=O)NCCc1ccccc1 (stereo unspecified)	n	x	u	x	x	18.4µM
Cc1cc(=O)[nH]c(NCCNc2cc(C3CC(N)C3)nc(N(C)C)n2)n1 (stereo unspecified)	n	x	x	x	x	x
CC(C)C(NC(=O)c1ccccc1)C(C)C	n	x	x	x	x	x
COc1ccc(-c2cc(C(F)(F)F)nc(SCCC(=O)Nc3cc(C)ccc3O)n2)cc1	n	x	x	x	x	x
CCOP(=O)(OCC)c1nc(-c2cccc3ccccc23)oc1NCc1ccc(OC)cc1	u	u	u	u	-75.0	u
Cc1ccc(CNc2ccc3c(c2)ncn3C(C)C)cc1	n	n	13µM	n	u	12µM
NC(=S)NN=C(Cc1ccccc1)Cc1ccccc1	11µM	n	3.7µM	n	n	5.8µM
CN1C(=O)C(C)(C)c2cc(S(=O)(=O)NCc3ccc(C(=O)Nc4ccc(Cl)cc4)cc3)ccc21	n	x	13µM	x	x	18µM
COc1ccc2c3n(nc2c1)CCN=C3c1cc(Cl)c(N)c(Cl)c1	u	u	16µM	u	u	u
COc1cc(C(=O)Oc2ccccc2/C=N/NC(=O)c2ccc(C)c(Cl)c2)cc(OC)c1OC	n	u	0.92µM	u	n	1.16µM
COc1ccc([N+](=O)[O-])c(S(=O)(=O)c2ccc(Cl)cc2)n1	n	8.2µM	0.65µM	23µM	-95	1µM
O=C(CCCN1C(=O)/C(=C/c2ccccc2OC(F)F)SC1=S)Nc1cccnc1	n	n	13µM	n	-85.1	25.9µM
CC(c1cccs1)N(C)C(=O)c1ccccc1F (stereo unspecified)	n	x	x	x	x	x
CCNC(=O)[C@@H]1C[C@H](NC(=O)c2cc(C)nn2C)CN1C(=O)c1cc[nH]c1	n	x	x	x	x	x
COc1cc(C(=O)/C=C/c2ccccc2Br)ccc1OCC(=O)O	n	x	x	x	x	x
Cc1cc(C)cc(N(C(=O)c2ccc(Br)o2)C2C=CS(=O)(=O)C2)c1 (stereo unspecified)	n	n	u	n	n	n
